Measured values taken from PubChem BioAssay AID878 (University of Pittsburgh Molecular Library Screening Center, 2007).
About 65 (0.03%) of roughly 200,000 compounds were called active. The sample as a whole holds a higher share of actives than the screen did. Values without a mark were called inactive.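 Rule for the calls: active = activation of at least 50% relative to the plate's high and low controls in the primary single-dose screen; inactive = activation below 50%.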

Assay: compounds producing H2O2 with reducing agent – biochemical, NIH compound library profiling, artefact control for MLSCN library redox annotation, primary screen (AID 878);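 note: compound incubated with DTT at 0.8 mM final as the reducing agent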
Details: DTT-dependent redox cycling H2O2, phenol red/HRP absorbance; at 10 µM; active compounds read high; 100% = 100 µM peroxide control, 0% = buffer
With `CCc1cccc(C)c1NC(=O)COC(=O)Cc1ccsc1` the activation was -0.34%. In the case of `COc1cc(CN2CCN(Cc3ccc(C)cc3)CC2)c([N+](=O)[O-])cc1OC`, the activation is reported as -0.34%. For `COC(=O)c1ccccc1NC(=O)C1CC(=O)N(c2ccc(OC)cc2)C1` (centres undefined), the activation was -0.76%. Work on `COC(=O)/C(C#N)=C/c1occc1C` yielded an activation of -0.05%. In the case of `O=S(=O)(c1ccc(F)cc1)N1CCN(C(=S)NCc2ccco2)CC1`, the activation is reported as -0.47%. Work on `COC(=O)c1c(C)[nH]c(C(=O)/C=C/c2ccc(Cl)cc2)c1C` yielded an activation of 0.44%. Work on `O=C(NNC(=O)C1CCN(c2ncccn2)CC1)c1ccccc1` yielded an activation of 3.9%. For `COC(=O)c1ccccc1NS(=O)(=O)c1ccc2[nH]c(=O)[nH]c2c1`, the activation was 0.27%. In the case of `Cc1ccc(OCC(=O)Nc2cccc3c2CCCC3)cc1C`, the activation is reported as 1.68%. `COn1c(-c2ccc(Cl)cc2Cl)nc2ncccc21` showed an activation of 0.53%. For `CCOc1ccc(N(CC(=O)NC2CCCCCC2)S(=O)(=O)c2c(C)[nH]c(=O)[nH]c2=O)cc1`, the activation was -0.79%. With `COc1cc(/C=C/C(=O)OCC(=O)NC(=O)NCc2ccccc2)ccc1OCC#N` the activation was -0.39%. In the case of `O=C(NC(=S)Nc1ccc(NC(=O)c2cccs2)cc1)c1ccc([N+](=O)[O-])cc1`, the activation is reported as 0.63%. `O=C(/C=C/Sc1ncn[nH]1)c1ccc(Cl)cc1` gave an activation of 1.23%. For `CCOC(=O)Nc1ccc(S(=O)(=O)N(C)C(C)C)cc1`, the activation was 0.17%. In the case of `CCOCCCNC(=O)C(NC(=O)c1ccc(=O)[nH]c1)c1ccc(Cl)cc1` (centres undefined), the activation is reported as -3.26%. In the case of `CCOC(=O)c1c(C)[nH]c2c1-c1ccccc1C(=O)C2=O`, the activation is reported as 89.8% (active). In the case of `Cc1ccc(CC(=O)Nc2ccc(OC(F)F)c(Cl)c2)cc1C`, the activation is reported as 0.61%. For `O=C(NC1CCCCCC1)c1cccnc1Sc1ccc(Cl)cc1`, the activation was -0.04%. `Cc1ccc(C)c(NC(=S)NNC(=S)Nc2ccc(C(C)C)cc2)c1` showed an activation of -1.35%. `C=CCn1nc(-c2ccccc2)c2c(C)onc2c1=O` gave an activation of -0.48%. Work on `COc1ccc(Cl)cc1-n1c(C)cc(C(=O)OCC(=O)N2CC(=O)Nc3ccccc32)c1C` yielded an activation of 0.04%. In the case of `CN(/C(=N/S(=O)(=O)c1cccs1)c1ccccc1)c1ccc(O)cc1`, the activation is reported as -0.71%. Work on `COCCCn1c(SCC(=O)Nc2ccccc2)nnc1-c1ccncc1` yielded an activation of 0.72%. With `CO/N=C/CC(=O)c1ccc(OC)cc1` the activation was -0.35%. `N#Cc1c(NC(=O)c2ccc(N3CCOCC3)c([N+](=O)[O-])c2)sc2c1CCCC2` showed an activation of 0.09%. With `O=c1c2ccccc2c(-c2ccccc2)nn1-c1ccccn1` the activation was -0.18%. `O=C(NCCCn1ccnc1)C(=O)c1cn(CC(=O)N2CCCCCC2)c2ccccc12` showed an activation of -0.37%. For `CCCC1(C(=O)OCC)NC(c2ccc(N(C)C)cc2)C2C(=O)N(c3ccc4c(c3)OCCO4)C(=O)C21` (centres undefined), the activation was 0.78%. For `Cc1ccc(NC(=O)c2oc(=O)c3ccccc3c2-c2ccccc2)c(C)c1`, the activation was -0.2%. Molecule `CN(C)c1ccc(-n2cccc2/C=N/n2cnnc2)cc1` has an activation of -0.65%. `COc1ccc(C2=NN(c3ccccc3)C(c3cccs3)C2)cc1` (centres undefined) gave an activation of 0.96%. With `CSc1ccc(/C=N\NC(=O)CC(=O)NC(C)C)cc1` the activation was -0.35%. For `CC(CC(=O)O)CC(=O)NNC(=O)c1cccc(Br)c1` (centres undefined), the activation was 0.78%. `Cc1cc(NC(=O)CSCc2ccccc2C)no1` showed an activation of -0.39%. `Cc1ccc(C(=O)NC(C)c2ccccc2)cc1Br` (centres undefined) showed an activation of -0.27%. `CCOC(=O)Cc1ncccc1C(=O)Nc1ccc(OC)cc1` gave an activation of -0.93%. In the case of `CCC(O)C1CCN(Cc2cn(-c3ccc(OC)cc3)nc2-c2cccc(F)c2)CC1` (centres undefined), the activation is reported as -1.12%. For `O=C(CNC(=O)c1cc(=O)[nH]c2ccccc12)Nc1ccc(F)c(F)c1`, the activation was 0.25%. `COc1ccc(CS(=O)/C(Cl)=C(/Cl)C(=O)Nc2ccc(OC)nc2)cc1` (centres undefined) showed an activation of 0.27%. For `COCCn1c(C)cc(C(=O)COC(=O)/C=C/c2cccc(OC)c2)c1C`, the activation was 0.06%. With `C=CCn1c2ccccc2c2nnc(SCc3[nH]c(=O)[nH]c3C(=O)CCCCC(=O)OCC)nc21` the activation was 0.68%. Molecule `CCN(CC(=O)NCc1cccs1)S(=O)(=O)c1ccc(NC(C)=O)cc1` has an activation of -2.2%. With `CCc1ccc(CN(C)C(=O)CCc2nnc(-c3ccc(-c4ccccc4)cc3)o2)nc1` the activation was -1.14%. `CN(C)CCCO/N=C(\c1ccccc1)c1ccncc1` showed an activation of 0.18%. With `O=C(Nc1cccc(C(F)(F)F)c1)c1ccc(N2CCNCC2)c([N+](=O)[O-])c1` the activation was 2.54%. For `CC1Cc2ccccc2N1S(=O)(=O)c1c(N)n(C)c(=O)n(C)c1=O` (centres undefined), the activation was -1.16%. `CN(C)/C=C(/C(=O)c1ccc(F)cc1)S(=O)(=O)c1ccc(F)cc1` showed an activation of -0.68%. Work on `CCc1c(O)cc2n(c1=O)-c1ccccc1C2(C)C` yielded an activation of 0.55%. With `COc1cc(CC(=O)N/N=C/c2ccccc2)c([N+](=O)[O-])cc1OC` the activation was -0.77%. `CCN(CC)C(=O)c1sc2nc(-c3ccccc3)ccc2c1N` showed an activation of 0.13%. For `CCOc1cc(NC(=S)NCCCOC)c(OCC)cc1NC(=O)c1ccco1`, the activation was -0.65%. Work on `O=C(CSc1nc2ccccc2[nH]1)Nc1nc(-c2ccccc2)c(-c2ccccc2)o1` yielded an activation of 0.41%. In the case of `C=CCNC(=S)NNC(=O)COc1c(Cl)cc(Cl)cc1Cl`, the activation is reported as 0.34%. Molecule `COc1ccc([N+](=O)[O-])cc1NC(=O)c1ccc(N(Cc2ccccc2C)S(C)(=O)=O)cc1` has an activation of 2.05%. `Cc1nn(CC(=O)NCc2ccccn2)c(C)c1[N+](=O)[O-]` showed an activation of 0.55%. `CCn1c(=O)c(=O)n(CC)c2cc(S(=O)(=O)N3CCc4ccccc43)ccc21` showed an activation of -1.27%. `COC(=O)/C=C\C(=O)Nc1cccc([N+](=O)[O-])c1` showed an activation of 0.27%. In the case of `CCOC(=O)NC(=O)C(=CNc1cccc(OC)c1)C(=O)NC(=O)OCC`, the activation is reported as -0.29%. For `O=C(CN(C(=O)c1csnn1)c1cccc(F)c1)NCc1ccc(F)cc1`, the activation was 0.3%. In the case of `C=C(C)CNC(=S)N/N=C/c1ccccc1OCC(=O)O`, the activation is reported as -0.31%. Molecule `COc1ccc(NC(=O)c2ccccc2[N+](=O)[O-])cc1OC` has an activation of 0.48%. `O=C(Nc1ccc(Br)cn1)c1ccc([N+](=O)[O-])o1` gave an activation of -1.5%. With `Cc1cc(C)c(C#N)c(N2CCC(C(N)=O)CC2)n1` the activation was -1.8%. `O=C(NN1C(=O)C2C3C=CC(C3)C2C1=O)c1ccco1` (centres undefined) showed an activation of -0.88%. `COc1ccccc1CC(NC(C)=O)C(=O)NC1CCN(C(=O)Nc2ccccc2Cl)CC1` (centres undefined) gave an activation of -0.13%. `CCn1c(SCC(=O)N(C)C2CCS(=O)(=O)C2)nnc1-c1cccs1` (centres undefined) gave an activation of -1.15%. `COC(=O)c1nc(NC(=O)c2ccc(C(C)(C)C)cc2)n[nH]1` showed an activation of -0.33%. With `O=C(C1CCN(S(=O)(=O)c2ccc(Br)s2)CC1)N1CCN(C2CCCCC2)CC1` the activation was 0.46%. With `CSCCNCc1cn(-c2ccc(F)cc2F)nc1-c1ccccc1C` the activation was 0.48%. Molecule `COC(=O)Cc1ccc(OCC(=O)Nc2ccc(OC(F)(F)F)cc2)cc1` has an activation of 0.09%. In the case of `O=C1/C(=C\c2ccccc2Cl)SC(=S)N1CCC(=O)N1CCCc2ccccc21`, the activation is reported as -0.64%. For `CC(C)Oc1ccc(/C=C(\NC(=O)/C=C/c2ccco2)C(=O)NCCc2nc3ccccc3[nH]2)cc1`, the activation was 0.27%. `O=C(NN1C(=O)C2C3C=CC(O3)C2C1=O)c1ccccc1` (centres undefined) gave an activation of -0.16%. With `COc1cc2c3c(c1)/C(=C1/SC(=S)NC1=O)C(=O)N3C(C)(C)C=C2C` the activation was -0.69%. In the case of `CN(C)c1ccc(/C=N/NC(=O)c2ccc(Cn3cc(Br)cn3)o2)cc1`, the activation is reported as -0.04%. Work on `COCC(C)NC(=O)CSc1nc2nn(-c3ccccc3)c(=O)c-2c2n1CCCCC2` (centres undefined) yielded an activation of -1.27%. For `CN(C)C(=O)c1ccc2c(c1)C1C3CCC(C3)C1C(c1ccccc1)N2` (centres undefined), the activation was -0.17%. `N=c1n(CCc2ccccc2)c2ccccc2n1Cc1ccccc1F` showed an activation of -0.46%. In the case of `COc1ccc(C2NC(=S)NC3=C2CCc2ccccc23)cc1OC` (centres undefined), the activation is reported as 0.96%. Work on `CCCn1c(N)c(C(=O)CSc2nc3ccccc3c(=O)n2-c2ccc(OC)cc2)c(=O)[nH]c1=O` yielded an activation of 0.00314%. Work on `CC(C)c1nccn1S(=O)(=O)c1cc([N+](=O)[O-])ccc1Cl` yielded an activation of 1.71%. Work on `O=c1cc(-c2ccccc2)[nH]c2cc(F)ccc12` yielded an activation of -0.1%. In the case of `COc1ccccc1N1CCN(CC(=O)NCCc2ccc(S(N)(=O)=O)cc2)CC1`, the activation is reported as 0.00253%. In the case of `COc1ccc(OC)c(-c2csc(NC(=O)C3=NNC(=O)CC3)n2)c1`, the activation is reported as -1.87%. `COc1ccc(OCC(=O)Nc2cc(C)c(Cl)cc2OC)c([N+](=O)[O-])c1` gave an activation of 0.12%. `CC1CCN(S(=O)(=O)c2ccc3ncn(CC(=O)N(C)C4CCCCC4)c(=O)c3c2)CC1` gave an activation of -2.09%. For `CCc1nc2ccccc2c(C(=O)OC2CCCCC2=O)c1C` (centres undefined), the activation was 0.11%. `CCOC(=O)C1(Cc2cccc(OC)c2)CCN(C(C)COC)CC1` (centres undefined) showed an activation of -0.66%. Work on `O=C(CSc1nnc(-c2ccncc2)o1)NCc1ccc(Cl)cc1` yielded an activation of -0.01%. Molecule `CC(C)(C)CN1CCNC(=O)C1CC(=O)NC1Cc2ccccc2C1` (centres undefined) has an activation of -0.72%. `Cc1cccc(NC(=S)N(CCN(C)C)C(C)c2ccco2)c1` (centres undefined) gave an activation of 0.05%. With `CC(C)(C)[C@H]1C=C(C(=O)NCc2ccccc2)O[C@@H](OCc2ccc(CO)cc2)C1` the activation was -1.79%. `CCC(C)(C)NC(=O)c1cc([N+](=O)[O-])ccc1N1CCCCC1` gave an activation of -0.54%. For `CCCn1nc(Oc2nc(NC(C)C)nc(N(C)C)n2)ccc1=O`, the activation was 0.03%. `Nc1c(-c2ccc(F)cc2)cnc2ncnn12` showed an activation of 1.8%. Work on `O=C(CN1CCN(C/C=C/c2ccccc2)CC1)Nc1ccc(F)cc1F` yielded an activation of -0.37%. For `O=C(CP(=O)(c1ccccc1)c1ccccc1)N1CCOCC1`, the activation was 0.42%. Molecule `CC(=O)C1=C(C)NC2=C(C(=O)CC(C)(C)C2)C1C` (centres undefined) has an activation of -0.01%. For `CN1C(=O)/C(=C/c2ccco2)SC1=Nc1cccc(C(=O)O)c1`, the activation was -0.55%. Work on `Cc1cccc(-n2c(Cc3cc(=O)[nH]c(=O)[nH]3)nnc2SCC(=O)Nc2cccc(C(F)(F)F)c2)c1` yielded an activation of 0.37%. `Cc1ccc(OCC(=O)NNC(=S)NCc2ccccc2)cc1` gave an activation of 0.08%. For `CN(C)Cc1ccc(F)cc1Sc1cc(Cl)ccc1Cl`, the activation was -0.14%. In the case of `CCOc1cc(CNn2c(C)nnc2SCC(=O)NC(C)(C)C)ccc1OCC(=O)NC(C)(C)C`, the activation is reported as -0.27%. Work on `CC1=NNC(=O)C1CCC(=O)N/N=C\c1ccc(Cl)c(Cl)c1` (centres undefined) yielded an activation of -0.00164%. `Cc1ccc2nc(-c3ccccn3)cc(C(=O)Nc3ccc4c(c3)OCO4)c2c1` gave an activation of 4.14%. `Cc1ccccc1-n1nc(SCC(=O)O)sc1=S` showed an activation of -0.13%. `CC(=O)Nc1ccccc1C(=O)C(=O)Nc1ccc(F)cc1` gave an activation of -3.37%. `CN(C)/C=C/C(=O)c1cnc2sccn2c1=O` gave an activation of 0.12%.
